Measured values published in PubChem BioAssay (NCI).
Compounds without any hit were thinned out: in the full panel of roughly 83,000, 20% have a hit.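 In brief: 96-well plates, 48 h treatment, single concentration, percent growth endpoint.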 Values without a mark were called inactive. The source made the active and inactive calls. Rule for the calls: active = growth percent below 10; inactive = the rest.

The compounds below were run on MOLT-4 leukemia (assay: NCI-60 one-dose screen, 48 h (100 = growth as untreated, 0 = no growth, -100 = all killed)). Details: 10 µM unless noted.
`C=CCN=C1NC(=O)/C(=C/c2cc(C(C)(C)C)c(O)c(C(C)(C)C)c2)S1` was tested, and the growth was 47.4%. With `Nc1nc(-c2ccccc2)cs1` the growth was 105%. In the case of `CC[C@H](C)[C@@H]1NC(=O)[C@H]([C@@H](C)O)NC(=O)C(Cc2ccccc2)NC(=O)[C@@H]2CCCN2C(=O)C(C(C)C)NC(=O)C(Cc2ccccc2)NC(=O)CNC(=O)[C@@H]2CCCN2C1=O` (stereo not given in full), the growth is reported as 7.99% (active). `CCN(CC)CCSc1c2ccc(Cl)cc2nc2ccc(OC)cc12` was tested, and the growth was 48.1%. Compound `Cc1cc2c(C(C)C)c(O)c(O)c(C=NCCCCC(=O)O)c2c(O)c1-c1c(C)cc2c(C(C)C)c(O)c(O)c(C=NCCCCC(=O)O)c2c1O` has a growth of 34.9%. Compound `COc1ccc(Cn2cc(COc3cc(/C=C/C(=O)c4cc(OC)c(OC)c(OC)c4)ccc3OC)nn2)cc1` has a growth of 82.3%. `Cc1ccc(C2=NN(c3ccc(S(=O)(=O)NC(=O)NCc4ccccc4)cc3)C(c3ccc(N(C)C)cc3)C2)c(C)c1` (stereo not given) was tested, and the growth was 23.1%. Compound `c1ccc2c(c1)Oc1ccccc1C2C1c2ccccc2Oc2ccccc21` has a growth of 79.5%. With `COc1ccc(S(=O)(=O)Nc2cc(/C=C\c3cc(OC)c(OC)c(OC)c3)cc(OC)c2OC)cc1OC` the growth was 17.1%. With `COC1=CC(c2ccc[nH]2)=N/C1=C\c1[nH]c(C)c(CCCn2cc(CCCCCCCCC[C@@H]3Cc4cc(O)ccc4C4CC[C@]5(C)[C@@H](O)CC[C@H]5C43)nn2)c1C` (stereo not given in full) the growth was 67.1%.
